From PubChem BioAssay
Tau ThT inhib = tau fibrillization inhibition (ThT binding) | Potency, µM (series often up to 57.4 µM), for the others: at the top dose activity, negative = inhibition, usual class: inhibitors | P10636 | 2.1% of 270,000 active | recombinant tau K18 P301L, heparin-induced fibrillization, ThT fluorescence; also: potency is read from the fitted curve at half-maximal effect; nearly all actives have a fitted effect of over 55% in size
Target sequence (P10636 561-689 P618L limits assumed): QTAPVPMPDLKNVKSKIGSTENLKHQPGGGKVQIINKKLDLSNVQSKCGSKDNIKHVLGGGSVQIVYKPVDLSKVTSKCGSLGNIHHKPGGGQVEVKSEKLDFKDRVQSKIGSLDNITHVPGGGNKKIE
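Heparin-induced fibrillization of the P301L-mutant K18 repeat-domain fragment of human tau was followed by ThT binding in quantitative high-throughput format.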
FBPA coupling cs = counter-screen for Giardia aldolase inhibitors: coupling enzyme system; coupling enzyme system counterscreen, AmpLite Red fluorescence; activity change, negative = inhibition, % at 58.2 µM, hits read low; 0.67% of 290,000 active; AID 2472; in the data active = activity change below about -30%
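Fluorescence at 525 nm excitation and 598 nm emission measured inhibition of the coupled detection system without aldolase. Compounds (at 57.5 uM final) were preincubated 10 min at room temperature with coupling enzyme reagent before a 20 min substrate/AmpLite Red step.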
Tau fibril FP = tau fibrillization inhibition (FP); P10636; K18 P301L tau heparin fibrillization, Alexa594 FP, 6 h; Potency, µM (series often up to 57.7 µM), for inactives: at the top dose activity, negative = inhibition, actives largely listed as inhibitors; 0.39% of 280,000 active; AID 1468; also: potency is read from the fitted curve at half-maximal effect; nearly all actives have a fitted effect of over 55% in size
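K18 P301L tau (15 uM unlabeled/0.24 uM Alexa 594-labeled, final) + compound + heparin 20 uM final; 100 mM NaOAc pH 7; 6 hr 37 C; ThT 30 uM final added, 1 hr RT; FP ex 555/em 632 nm.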
Tau fluor counter = counter-screen for tau fibril formation inhibitors; tau K18 P301L Alexa594 fluorescence, heparin fibrillization; Potency, µM (highest dose often 57.7 µM), without a hit: at the highest dose activity change, negative = decrease; 0.93% of 280,000 active; AID 1463; also: potency is read from the fitted curve at half-maximal effect; nearly all actives have a fitted effect of over 55% in size
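Human tau K18 P301L (15 uM unlabeled, 0.24 uM Alexa 594-labeled) in 100 mM sodium acetate pH 7 with 20 uM heparin, 6 hr at 37 C. ThT 30 uM added, 1 hr ambient; Alexa 594 FP and total fluorescence read at 555/632 nm.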
The depositor's hits bear a star; u = inconclusive; x = no result shown; ! = repeats disagree; [ ] = dose if it differs, or a comment. Sampled rows, rich in hits. Any-hit rate of the full collection: about 2.7%. Unless noted, calls follow the shape of the dose curve; as a rule, active = well fitted curve in the direction sought with a large enough effect; inconclusive = small, poorly fitted or top-dose-only effect, or another doubt; inactive = no such curve, though single readings can be large; an effect the other way counts as inactive or inconclusive. % is scaled to controls: 0 for no effect and ±100 for the full control effect.

SMILES	Tau ThT inhib	FBPA coupling cs	Tau fibril FP	Tau fluor counter
CCN(CC)c1ccc2c(c1)CCCN2	25µM*	2	u	u
Cc1ccc(NC(=O)C2=C(c3ccccc3)S(=O)(=O)CCS2(=O)=O)cc1	28µM*	-2	28µM*	-29%
Cc1ccccc1C(=O)Nc1cccc(C(=O)N/N=C/c2cc(Cl)cc([N+](=O)[O-])c2O)c1	4µM*	7	7%	u
CC[C@H](C)[C@H](NC(=O)[C@H](Cc1ccc(O)cc1)NC(=O)CNC(=O)[C@@H]1CCCN1C(=O)[C@H](CC(=O)O)NC(=O)[C@@H](N)CS)C(=O)NCC(=O)N[C@@H](CO)C(=O)N[C@@H](CCCN=C(N)N)C(N)=O	x	-1	x	x
Cc1nn(CCCC(=O)NCc2ccccc2)c(=O)c2cc3sccc3n12	11%	x	4%	6%
CC(Cc1cccs1)NC(=O)Nc1ccc(Cl)c(Cl)c1 (configuration not stated)	-4%	-3	25µM*	u
Cc1csc(N)n1	-12%	1	-13%	-8%
Cc1ccccc1C(=O)N1CCN(c2ccc([N+](=O)[O-])c(NCc3cccnc3)c2)CC1	u	0	5%	-8%
Cc1nnc(NC(=O)c2nc(S(=O)(=O)Cc3ccccc3)ncc2Cl)s1	u	x	u	-27%
Cc1nc2ccc([N+](=O)[O-])cc2nc1C	-10%	-3	-5%	-6%
CCN(CC)C(=O)C1CCCN(c2ncnc3c2c(-c2ccccc2)cn3-c2cccc(C)c2)C1 (configuration not stated)	-14%	x	-1%	-6%
COc1ccc(N2C(=O)C(Cl)=C(Nc3ccccc3OC)C2=O)cc1	u	0	u	u
O=[N+]([O-])c1cc(/C=N/NC(=S)Nc2ccccc2Cl)ccc1Cl	u	2	u	u
CN(c1ccccc1)c1ccc(/C=C(\CCC(=O)O)c2nc3ccccc3s2)cc1[N+](=O)[O-]	14µM*	1	-21%	u
CCOc1cc(C2C(C(=O)OC)=C(C)NC3=C2C(=O)c2ccccc23)ccc1OC (configuration not stated)	u	x	5%	u
COc1ccc(OC)c(NC(=O)C(C)n2nc(C)c3c(C)n(-c4ccccc4)nc3c2=O)c1 (configuration not stated)	10%	x	2%	-1%
C(=N\Nc1nc(-c2ccccc2)cs1)/c1cccs1	14µM*	3	8%	13µM*[quencher]
Cc1ccc(C)c(NC(=S)/C(=C(\[O-])c2ccc(Cl)s2)[n+]2ccccc2)c1	u	-40*	-6%	-15%
Cc1cccc(-c2nc(CN3CCCC(C(=O)NCc4ccc(Cl)cc4)C3)c(C)o2)c1 (configuration not stated)	u	x	8%	-14%
COC(=O)c1c(N)n(-c2ccc(N3CCOCC3)cc2)c2nc3ccccc3nc12	10µM*	-13	u	u
Cc1[nH]n2c(=O)c3c(nc2c1-c1ccc(F)cc1)CCCC3	0%	0	4%	2%
Cc1ccc(O)c(N=CC2=C(O)c3ccccc3C2=O)c1	25µM*	-9	u	u
O=C(NCc1ccc2c(c1)OCO2)c1cc2c(s1)CSC2	u	2	-13%	-23%
COc1ccc(N=C2NC(=O)S/C2=C\c2ccc(N(C)C)cc2)cc1	1.1µM*	1	u	u
COc1cccc(-n2nc(C(=O)O)c3ccccc3c2=O)c1	-6%	3	-2%	-4%
SMILES	Tau ThT inhib	FBPA coupling cs	Tau fibril FP	Tau fluor counter
CCCCS(=O)(=O)N1CCc2nc(-c3ccc(OC)cc3C)c3c(c2C1)CO[C@@H](c1ccccc1)C3	0%[11.5 µM]	3	-2%[11.6 µM]	7%[11.6 µM]
Cc1ccc(C)n1-c1ccc(N2CCOCC2)c([N+](=O)[O-])c1	u	-19	-6%	-25%
Cc1ccc(CNC(=O)c2ccc3c(c2)N(Cc2ccccc2Cl)C(=O)CS3)cc1	-2%	x	-3%	-13%
COc1ccc2nc(NC(=O)c3cc(=O)c4ccccc4o3)sc2c1	0.89µM*	x	-9%	-22%
COc1ccc(Nc2ncc(C(=O)Nc3cccc(OC)c3)c3ccccc23)cc1	u	x	7%	14µM*[quencher]
CCOC(=O)N1CCN(C(=O)C2CCN(S(=O)(=O)CC)CC2)CC1	8%	1	u	25µM*[quencher]
O=C1CCCC(O)=C1N=Nc1ccc(Cl)c(Cl)c1	u	0	7%	-10%
O=C(NCCNC(=O)c1cc(OCC(F)(F)F)ccc1OCC(F)(F)F)Nc1cccc(C(F)(F)F)c1	-19%	-3	10µM*	u
Cc1ccc(C)c(N2C(=N)S/C(=C\c3ccc(-c4ccccc4C(=O)O)o3)C2=O)c1	u	19	-7%	-1%
CSc1ccc(CCNC(=O)c2ccc3c(c2)nc2n3CCCCC2)cc1	u	x	-1%	0%
COc1cc(-c2nc3nc[nH]n3c2Nc2ccc(C(C)C)cc2)ccc1O	25µM*	x	u	u
Cc1c(Cl)cccc1NC(=O)Nc1ccc2snnc2c1	u	x	18µM*	10µM*[quencher]
CCn1c(=O)cc(OCC(=O)N2CCN(c3cccc(Cl)c3)CC2)c2ccccc21	-16%	x	1%	-18%
CCOC(=O)c1sc(NC(=O)CSc2nnc(Cc3ccccc3)o2)c(C#N)c1C	28µM*	7	u	u
COc1cc(S(=O)(=O)Nc2ccc3cn[nH]c3c2)ccc1Cl	-3%	0	-12%	-26%
CCCCCCN1C=CC=C/C1=C\C=C(C#N)C#N	16µM*	0	u	u
COc1cccc(-c2nc(SCC(=O)NC3CCCC3)c(-c3ccccc3)[nH]2)c1	-15%	x	u	25µM*[quencher]
C=CCOc1cccc(/C=C2\C(=O)N(Cc3ccc(C)cc3)C(C)=C2C(=O)OC)c1	u	-7	-13%	-17%
O=C(Nc1ccccc1-c1nc2ccccc2[nH]1)c1ccc(N2C(=O)CCC2=O)cc1	6%	4	-13%	-11%
COc1cc(NC2CCCCC2O)c2nc(-c3ccc(Cl)cc3)ccc2c1 (configuration not stated)	u	-31*	u	u
Cc1ccc2cc3cc(C(=O)N4CCN(c5ccccc5)CC4)sc3nc2c1	-6%	x	0%	-10%
Nc1sc2c(c1C(=O)c1ccccc1)CCCC2	u	-2	-4%	u
O=C(NCCCN1CCOCC1)c1sc2cc(Cl)ccc2c1Cl	-6%	1	-3%	-7%
OCCNC(=S)Nc1ccc2nsnc2c1	-9%	-47*	-8%	-3%
CN(C(=O)CN1C(=O)S/C(=C\c2ccc(Cl)cc2)C1=O)C1CCS(=O)(=O)C1 (configuration not stated)	x	0	x	x
CCOC(=O)C1CCN(C(=O)CCNS(=O)(=O)c2ccc3c(c2)CCN3C(=O)CC)CC1	x	1	x	x
COc1ccc(CN=Cc2[nH]c3ccc(Br)c(Cl)c3c2O)cc1	16µM*	-30*	u	u
COC(=O)C1OC(=O)C2OC23[C@]2(C)C(OC(C)=O)CC4C(C)(C)C(=O)CC[C@]4(C)C2CC[C@@]13C (some centres not stated)	u	3	u	u
O=[N+]([O-])c1cc(C(F)(F)F)cc([N+](=O)[O-])c1NCCNC(=S)Nc1cccc(F)c1	u	-3	-7%	8.9µM*[quencher]
CC[n+]1c(/C=C/Nc2ccccc2)sc2ccccc21	u	4	1%	28µM*[fluorescent]
